Experimental data published in PubChem BioAssay (NCATS).
Records with an inconclusive call do not appear. The source made the active and inactive calls. Calls come from the whole dose curve; as a rule, active = well fitted inhibition curve with a large enough effect; inconclusive = small, poorly fitted or top-dose-only effect; inactive = no such curve, though single readings can be large or run the other way.

Each compound was assayed against Rap guanine nucleotide exchange factor 3 (Homo sapiens) (UniProt O95398) (assay: Confirmatory qHTS for antagonist of cAMP-regulated guanine nucleotide exchange factor 3 (EPAC1) (AID 1645880; note: nearly all actives have a fitted effect of over 55% in size)). Conditions: EPAC1 Rap1B-BODIPY-GDP exchange, fluorescence; activity, negative = inhibition: at 115 µM (top of the series).
Method in brief: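 Nucleotide exchange uses 100 nM EPAC1, 250 nM RAP1B-BODIPY-GDP and 50 uM GDP, with compounds in a concentration-titration series. After 5 min at room temperature, fluorescence (480 nm ex/540 nm em) is read every 5 min for 30 min. Data are normalized to control ATA and DMSO.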
Potency is the fitted concentration of half-maximal effect.

Rap guanine nucleotide exchange factor 3 (Homo sapiens), sequence (O95398 whole entry, looked up): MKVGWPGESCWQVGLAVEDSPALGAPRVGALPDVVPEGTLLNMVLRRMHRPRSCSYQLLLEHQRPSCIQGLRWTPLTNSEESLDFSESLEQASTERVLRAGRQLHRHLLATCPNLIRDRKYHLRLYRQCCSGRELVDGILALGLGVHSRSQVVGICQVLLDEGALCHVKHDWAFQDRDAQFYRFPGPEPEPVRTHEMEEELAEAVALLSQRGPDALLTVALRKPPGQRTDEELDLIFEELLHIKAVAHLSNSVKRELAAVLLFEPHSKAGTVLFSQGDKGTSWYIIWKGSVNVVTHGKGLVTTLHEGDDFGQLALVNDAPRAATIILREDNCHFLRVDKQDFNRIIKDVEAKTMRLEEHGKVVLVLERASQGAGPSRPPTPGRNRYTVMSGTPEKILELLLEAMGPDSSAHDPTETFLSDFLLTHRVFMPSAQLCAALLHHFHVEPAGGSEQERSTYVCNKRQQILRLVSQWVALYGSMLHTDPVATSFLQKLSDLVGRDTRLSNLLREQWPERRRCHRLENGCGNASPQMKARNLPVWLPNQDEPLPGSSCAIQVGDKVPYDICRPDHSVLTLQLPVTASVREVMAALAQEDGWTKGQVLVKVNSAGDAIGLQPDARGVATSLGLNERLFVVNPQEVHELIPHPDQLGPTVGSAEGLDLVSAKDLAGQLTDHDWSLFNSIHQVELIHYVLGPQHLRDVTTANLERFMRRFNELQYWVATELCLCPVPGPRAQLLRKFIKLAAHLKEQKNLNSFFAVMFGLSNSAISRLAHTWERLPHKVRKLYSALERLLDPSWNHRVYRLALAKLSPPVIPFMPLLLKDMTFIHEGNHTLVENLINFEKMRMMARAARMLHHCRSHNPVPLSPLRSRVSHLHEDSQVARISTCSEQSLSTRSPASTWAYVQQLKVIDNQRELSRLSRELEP

SMILES | activity, negative = inhibition | Potency
COc1cc(C)c2c(=O)cc(-c3ccccc3)oc2c1 | -3.59% (inactive) | –
O=C(CCn1c(=O)oc2ccccc21)N(Cc1ccccc1)c1ccccc1 | -24.2% (inactive) | –
COc1cc(/C=N/NC(=O)c2cc(O)cc(O)c2)ccc1OC(=O)c1ccccc1 | – | 33.8 µM (active)
O=C1/C(=C\c2cccc(O)c2O)SC(=S)N1Cc1ccccc1 | – | 75.7 µM (active)
O=C(N/N=C\c1c(O)ccc2ccccc12)c1ccc(S(=O)(=O)N2CCCCC2)cc1 | -9.51% (inactive) | –
CN(C)c1ccc(/C=C/c2c3c(nc4ccccc24)CCCC3)cc1 | 31% (inactive) | –
COc1ccc(Br)cc1CN(C)CC(=O)Nc1c(Cl)cccc1Cl | -19.7% (inactive) | –
COc1ccc([N+](=O)[O-])cc1-c1nc2ccccc2nc1-c1ccccc1 | -30.5% (inactive) | –
O=C1CCC(C(=O)Nc2ccccc2N2CCCC2)=NN1 | -19.1% (inactive) | –
COc1ncc2nc(-c3ccccc3)c(=O)n(Cc3cccs3)c2n1 | -13% (inactive) | –
Cc1ccc(-c2noc(-c3nnn(CC(=O)Nc4cc(Cl)ccc4C)c3N)n2)cc1 | -26.9% (inactive) | –
C=Nc1ccc(/C=C/c2ccnc3ccccc23)cc1 | 2.56% (inactive) | –
O=C1/C(=C\c2cccnc2)Sc2ccccc21 | -29.2% (inactive) | –
Cc1ccc(S(=O)c2ccc([N+](=O)[O-])c3nonc23)cc1 (stereo not given) | – | 23.9 µM (active)
CCn1c2ccccc2c2cc(NC(=O)c3ccc(=O)oc3)ccc21 | -19.2% (inactive) | –
O=C(Nc1ccccc1N1CCCCC1)C1=COCCO1 | -12.2% (inactive) | –
c1ccc(NN(Cc2ccccn2)c2ccccc2)cc1 | -26.9% (inactive) | –
COc1ccc(-c2nc3ccccc3n2Cc2ccccc2)cc1 | -58.9% (inactive) | –
CCOc1ccccc1N1CCN(C(=O)c2cc3c(s2)CCC3)CC1 | -17.9% (inactive) | –
Cc1ccccc1SCC(=O)Nc1cc(C(F)(F)F)ccc1N1CCOCC1 | -3.98% (inactive) | –
CC(=O)Oc1c2c(c3c(c1CC=C(C)C)O[C@@]14C(=CC5CC1C(C)(C)OC4(C/C=C(\C)C(=O)O)C5=O)C3=O)OC(C)(CCC=C(C)C)C=C2 (stereo not given in full) | – | 55.9 µM (active)
CN(C)c1ccc(/C=C/c2sc3ccccc3[n+]2CCCCBr)cc1 | 3.99% (inactive) | –
Oc1ccc2ccccc2c1-c1sc(Nc2ccccc2)n[n+]1-c1ccc(F)cc1 | – | 19 µM (active)
CCCCN(CCC#N)c1ccc(/C=C/c2ccnc3ccccc23)cc1 | 0.264% (inactive) | –
Cc1cc(Br)cc(C=Nc2ccc(N3CCOCC3)cc2)c1O | -7.92% (inactive) | –
